Screening results (PubChem BioAssay)
ROC1-CUL1 inh: inhibitors of human ROC1-CUL1 ubiquitin ligase activity; P62877+Q13616; in vitro K48 di-Ub FRET, acceptor:donor ratio, 45 min; inhibition, % at 10 µM; actives 0.6% (n = 140,000); AID 1347404; in the data active = inhibition above about 25%
Target sequence (P62877 whole entry, looked up): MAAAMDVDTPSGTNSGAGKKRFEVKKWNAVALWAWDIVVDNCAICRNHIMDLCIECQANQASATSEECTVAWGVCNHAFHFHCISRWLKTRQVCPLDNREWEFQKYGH
Target sequence (Q13616 whole entry, looked up): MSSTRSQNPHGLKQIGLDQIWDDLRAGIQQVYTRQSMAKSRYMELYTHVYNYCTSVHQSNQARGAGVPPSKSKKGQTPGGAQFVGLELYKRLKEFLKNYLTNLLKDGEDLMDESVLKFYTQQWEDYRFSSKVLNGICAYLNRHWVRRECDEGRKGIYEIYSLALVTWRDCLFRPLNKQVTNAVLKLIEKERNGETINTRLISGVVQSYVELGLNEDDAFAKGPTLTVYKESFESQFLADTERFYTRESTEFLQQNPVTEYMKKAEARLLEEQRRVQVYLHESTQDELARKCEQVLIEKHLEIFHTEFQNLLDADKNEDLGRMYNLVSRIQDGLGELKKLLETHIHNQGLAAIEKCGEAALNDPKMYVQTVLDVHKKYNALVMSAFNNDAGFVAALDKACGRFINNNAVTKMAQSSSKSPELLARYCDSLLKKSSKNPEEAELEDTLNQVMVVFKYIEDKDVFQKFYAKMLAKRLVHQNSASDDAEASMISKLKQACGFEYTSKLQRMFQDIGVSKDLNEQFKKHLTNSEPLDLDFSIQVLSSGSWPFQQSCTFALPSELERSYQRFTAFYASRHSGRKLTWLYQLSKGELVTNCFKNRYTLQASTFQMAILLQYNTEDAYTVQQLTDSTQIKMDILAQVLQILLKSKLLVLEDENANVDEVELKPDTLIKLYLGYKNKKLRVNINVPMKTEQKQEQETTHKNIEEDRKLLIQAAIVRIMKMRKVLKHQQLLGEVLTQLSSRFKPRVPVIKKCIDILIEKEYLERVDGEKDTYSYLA
Numbers stand for hits; n = inactive. This excerpt belongs to a sample that is enriched for hits.

SMILES	ROC1-CUL1 inh
Cc1ccc(/C=C/C(=O)C2C=CC=CC(=O)C2=O)c(C)c1 (configuration not stated)	n
CC1CCc2sc3[nH]c(=S)n(Cc4ccccc4)c(=O)c3c2C1 (configuration not stated)	n
Cc1cc(C(F)(F)F)n2nc(N)c(N=Nc3cccc4ccccc34)c2n1	n
COc1cccc(/C=C2\SC(=Nc3ccc(C)c(Cl)c3)NC2=O)c1OCC(=O)O	97.0
Cc1ccc(/C=C2\N=C(c3ccc(C)cc3)OC2=O)cc1	n
CC(C)(C)c1ccc(-c2n[nH]c(=S)n2-c2ccccc2)cc1	n
O=C(Nc1nc2ccccc2s1)C(C(F)(F)F)C(F)(F)F	74.2
COc1cc(CC2=NC(=S)N(C)C2=O)c(Br)cc1OCc1ccc(Cl)cc1	n
CCOC(=O)C1=C(c2ccccc2)N=c2s/c(=C\c3ccc(N(CC)CC)cc3O)c(=O)n2C1c1ccc(SC)cc1 (configuration not stated)	47.2
O=C1S/C(=C\c2ccc(Sc3ccccc3)o2)C(=O)N1c1ccc(Cl)cc1	n
Cn1c(=O)n(C)c2cc(NC(=O)c3cccs3)ccc21	n
c1ccc(CN2CCN(C3CCCSc4ccccc43)CC2)cc1 (configuration not stated)	n
CC(CNC(=O)/C=C/c1cccc(Cl)c1)NC(=O)/C=C/c1cccc(Cl)c1 (configuration not stated)	n
COc1ccc(C(=O)c2coc3c2C(=O)C(=O)C(Br)=C3)cc1	102.1
O=C1Oc2ccccc2C(=O)C1C(c1cccc(O)c1)C1C(=O)Oc2ccccc2C1=O (configuration not stated)	n
CN(Cc1cc(-c2ccccn2)no1)C(=O)Cn1ncc(N(C)C)cc1=O	n
Cc1cc(OCCOc2ccc(Cl)cc2/C=C2\C(=O)NN(c3ccccc3)C2=O)ccc1Cl	49.1
CCOc1cc(/C=C2/C(=O)NN(c3ccc(I)cc3)C2=O)cc(Br)c1OC(C)=O	65.8
Cc1ccc(-n2c(-c3ccncc3)n[nH]c2=S)cc1	n
Cn1c(=Nc2ccccc2)ssc1=Nc1ccccc1	n
Nc1cc2nsnc2cc1Br	96.4
Cc1ccc(-c2nn3c(=O)[nH]nc3c3ccccc23)cc1	n
O=C(/C=C/c1ccco1)NCc1cccc(CNC(=O)/C=C/c2ccco2)c1	96.8
O=C1N(Cc2cccc(F)c2F)CCCC1(O)CNC1CCCC1 (configuration not stated)	94.3
CN1CCN(c2c(F)cc3c(=O)ccn(-c4nccs4)c3c2F)CC1	n
SMILES	ROC1-CUL1 inh
COc1ccc2c(c1)-c1c(ssc1=S)C(C)(C)N2C(=O)Nc1ccc(Cl)c(Cl)c1	n
COC(=O)c1ccc(C(=O)OC)c(NC(=O)Cc2ccc(Br)cc2)c1	n
COC(=O)C(Cc1ccc(CC(=NC(=O)c2ccccc2)C(=O)OC)cc1)=NC(=O)c1ccccc1	n
CC(=O)c1cccc(NC(=O)c2sc(-n3nc(C)c(Cc4ccccc4)c3C)nc2C)c1	n
CCc1ccc(-c2[nH]c3c(c2-c2sc(C)c(C(=O)OC)c2O)c(=O)[nH]c(=O)n3C)cc1	n
O=C1NN(c2ccccc2)C(=O)/C1=C/c1cc(Cl)ccc1OCCCOc1ccccc1	n
c1ccc(Oc2cc(-n3cncn3)ncn2)cc1	n
CSc1nc(Cl)c(Cc2ccc(OCC(C)C)cc2)c(N2CCOCC2)n1	n
Cc1cc(C)cc(N2C(=O)NC(=O)/C(=C\c3ccc(Br)o3)C2=O)c1	94.1
COC(=O)CCC(=O)N1CCCC(C(=O)c2ccc3ccccc3c2)C1 (configuration not stated)	n
Cc1ccc(-c2nn3c(N)c(C#N)nnc3c2Cl)cc1	94.1
CC1=NC(=O)C(C(=O)/C=C/c2ccccc2)=C(C)C1	n
COC(=O)c1ccc(C2Nc3ccccc3-c3nnc(SCc4ccc(C)cc4)nc3O2)cc1 (configuration not stated)	n
Cc1cc(-c2ccccc2)nn1-c1nc2ccccc2s1	n
COc1ccc(CCNCc2c(C(=O)O)c(C)n(Cc3cccc(Cl)c3)c2C)c(OC)c1OC	n
CCOC(=O)c1c(C)sc(-c2c(-c3ccccc3)[nH]c3[nH]c(=O)[nH]c(=O)c23)c1O	n
COc1ccc(CCNC(=S)Nc2cc(Cl)ccc2Cl)cc1OC	n
CCOC(=O)c1nn(-c2ccccc2C(=O)O)c(N)c1C(N)=S	n
CCOC(=O)c1cccc(-n2c(C)cc(/C=C3\C(=O)NC(=O)N(c4ccc(C)c(C)c4)C3=O)c2C)c1	n
COc1ccc(CN2CCCC2)cc1OCC(O)CN1CCN(C)CC1 (configuration not stated)	n
COc1ccc(CCNC(=S)Nc2c(Cl)cncc2Cl)cc1OC	n
C=CCN1C(=O)/C(=C/c2ccc(Cl)cc2Cl)NC1=S	n
c1ccc2c(c1)ncc1nncn12	n
Cc1cccc2c1OC(=O)C(C(c1ccc(Cl)cc1)C1C(=O)Oc3c(C)cccc3C1=O)C2=O (configuration not stated)	78.3
CN1C(=O)C(C=NCc2ccccc2)c2ccccc21 (configuration not stated)	n
SMILES	ROC1-CUL1 inh
O=C(CCSCc1cnn(-c2ccccc2)c1-n1cccc1)NCc1ccc(Cl)cc1	n
CCc1ccccc1-n1c(C)cc(/C=C2\C(=O)NC(=O)N(c3cccc(C)c3)C2=O)c1C	n
CCCCCCCC1=NN2C(=N)/C(=C/c3ccc(-c4ccc(Cl)cc4)o3)C(=O)N=C2S1	n
O=[N+]([O-])c1ccc2[nH]c(O)c(N=Nc3ccccc3[N+](=O)[O-])c2c1	n
CC(C)c1ccc(N2C(=O)/C(=C/c3ccc(O)cc3)C(=O)NC2=S)cc1	n
CCOc1ccc(/C=C2\SC(=Nc3ccc(F)cc3)NC2=O)cc1OC	n
Cc1cc(/C=C2/C(=O)NC(=S)N(c3cccc(F)c3)C2=O)c(C)n1-c1ccccc1	n
O=C(NC1CCC1)c1ccc2nc(Cc3cccc(Cl)c3)oc2c1	n
COC(=O)[C@H]1CC2C(=O)C=C(c3ccccc3)C1N2C (some centres not stated)	39
COc1ccc(-c2noc(-c3ccc(N4CCOCC4)c([N+](=O)[O-])c3)n2)cc1	n
COc1cccc(NC(=O)C2CCN(c3nn4cc(-c5ccc(F)cc5)nc4s3)CC2)c1	n
Cc1ccc(C2C3CCCC=C3C(C#N)C(=N)C2(C#N)C#N)cc1 (configuration not stated)	n
Cc1ccc(C)c(N2CCN(CCCNc3ncnc4onc(-c5ccc(Cl)cc5)c34)CC2)c1	n
O=C(Nc1nc(-c2ccc(Cl)c(Cl)c2)cs1)C1CC1	n
CCc1ccccc1NC(=O)N1CCc2cc(OC)c(OC)cc2C1CC(=O)OC (configuration not stated)	n
CCOc1cc(/C=C2/SC(=Nc3ccc4ccccc4c3)NC2=O)cc(Cl)c1OCC(=O)O	99.3
CN1C(=O)C(=Cc2cc(Br)c(N(C)C)o2)C(=O)N(C)C1=O	n
COc1cc(C(=O)Oc2ccccc2C(C)=O)cc(OC)c1OC	n
COC(=O)c1c(C)sc(-c2c(-c3ccc4c(c3)OCCO4)[nH]c3[nH]c(=O)[nH]c(=O)c23)c1O	n
CCOc1cc(/C=C2/C(=O)NN(c3ccc(C(=O)OC)cc3)C2=O)cc(Br)c1OC(C)=O	n
CC1=Nc2nnnn2C(c2cccc(OCc3ccccc3)c2)C1C(=O)Nc1ccc(Cl)cc1 (configuration not stated)	n
CN(C)CCNc1ncnc(N2CCOCC2)c1[N+](=O)[O-]	n
O=C1C(Cc2ccc(O)cc2)NC(=S)N1C1CCCCC1 (configuration not stated)	n
COc1ccc(C(CNC(=O)c2oc3cc(C)c(C)cc3c2C)N2CCCCC2)cc1 (configuration not stated)	n
Cc1ccc(CNC(=O)c2ccc3oc(=O)n(Cc4ccccc4)c3c2)cc1	n
SMILES	ROC1-CUL1 inh
CCOc1ccccc1NC(=O)C1C(C)=NC(=O)NC1c1ccc(C(C)C)cc1 (configuration not stated)	n
COc1cccc(/C=C2\SC(=Nc3cccc(Cl)c3C)NC2=O)c1OCC(=O)O	n
COC(=O)c1c(C)sc(-c2c(-c3cccc(Cl)c3)[nH]c3c2c(=O)[nH]c(=O)n3C)c1O	28.3
COc1ccc(-n2c(-c3ccccc3)nnc2-c2ccc(Cl)cc2)cc1	n
C=C1C(=O)O[C@H]2C1[C@@H](OC(C)=O)C[C@@](C)(O)[C@@H]1CC=C(C)[C@@H]12 (some centres not stated)	n
Nc1nc2ccccc2cc1C(=O)Nc1ccccc1	n
CCOc1cc(/C=C2\C(=O)NN(c3cccc(Cl)c3)C2=O)c(Br)c(Br)c1O	62.2
